Data taken from the supplement of paper PMC10849652.
Of roughly 8,800 targets only a part is listed; those with a hit were picked by preference. About 0.5% of all pairs of compound and target were hits.

Legend:
Assay in all cases: log2 fold change, soluble protein after heating vs DMSO (PISA); higher = thermal stabilisation; K562 lysate, 10 uM; active = over 0.2 and 3.5 SD of the protein, either way, in both replicates (recomputed)
lapatinib = compound: CS(=O)(=O)CCNCc1ccc(-c2ccc3ncnc(Nc4ccc(OCc5cccc(F)c5)c(Cl)c4)c3c2)o1 [lapatinib]
Procedure, shortened: (§1)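 The values are log-two fold changes in thermal stability compared with solvent controls and come from duplicates. They were obtained by TMTpro 16plex LC-MS/MS, with channel sums equalised, on the supernatant after 21,000xg for 90 min. That supernatant came from crude K562 extract at 1 mg/mL protein treated with 10 μM compound for 30 min, heated for 3 min across 48°C-58°C, pooled and brought to 0.5% NP-40 at 4°C.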

pictilisib = compound: CS(=O)(=O)N1CCN(Cc2cc3nc(-c4cccc5[nH]ncc45)nc(N4CCOCC4)c3s2)CC1 [pictilisib]
Procedure, shortened: as §1

crizotinib = compound: C[C@@H](Oc1cc(-c2cnn(C3CCNCC3)c2)cnc1N)c1c(Cl)ccc(F)c1Cl [crizotinib]
Procedure, shortened: as §1

[1] = compound: C[C@H](C1=CC=C(C=C1)C(=O)NC2=C3C=CNC3=NC=C2)N
Procedure, shortened: as §1

duvelisib = compound: C[C@H](Nc1ncnc2nc[nH]c12)c1cc2cccc(Cl)c2c(=O)n1-c1ccccc1 [duvelisib]
Procedure, shortened: as §1

gandotinib = compound: Cc1cc(Nc2cc(CN3CCOCC3)c3nc(C)c(Cc4ccc(Cl)cc4F)n3n2)n[nH]1 [gandotinib]
Procedure, shortened: as §1

tozasertib = compound: Cc1cc(Nc2cc(N3CCN(C)CC3)nc(Sc3ccc(NC(=O)C4CC4)cc3)n2)n[nH]1 [tozasertib]
Procedure, shortened: as §1

doramapimod = compound: Cc1ccc(-n2nc(C(C)(C)C)cc2NC(=O)Nc2ccc(OCCN3CCOCC3)c3ccccc23)cc1 [doramapimod]
Procedure, shortened: as §1

bafetinib = compound: Cc1ccc(NC(=O)c2ccc(CN3CC[C@H](N(C)C)C3)c(C(F)(F)F)c2)cc1Nc1nccc(-c2cncnc2)n1 [bafetinib]
Procedure, shortened: as §1

[2] = compound: Cc1cccc(CC(=O)N2CCc3c2ccc(-c2cn(C)c4ncnc(N)c24)c3F)n1
Procedure, shortened: as §1

Measured: log2 fold change

CMPK2 (UniProt Q5EBM0)
inactive: lapatinib 0.065 | pictilisib 0 | crizotinib 0.007 | [1] -0.074 | duvelisib 0.043 | gandotinib 0.008 | tozasertib 0.018 | doramapimod -0.01 | bafetinib -0.061 | [2] 0.056

CTPS2 (UniProt Q9NRF8)
inactive: lapatinib -0.025 | pictilisib -0.018 | crizotinib -0.004 | [1] -0.032 | duvelisib 0.016 | gandotinib -0.002 | tozasertib 0.009 | doramapimod 0.021 | bafetinib 0.077 | [2] 0.003

DFFB (UniProt O76075)
inactive: lapatinib 0.003 | pictilisib -0.016 | crizotinib 0.023 | [1] 0.003 | duvelisib -0.008 | gandotinib 0.015 | tozasertib 0.049 | doramapimod -0.07 | bafetinib -0.028 | [2] -0.021

CHUK (UniProt O15111)
inactive: lapatinib 0.001 | pictilisib -0.031 | crizotinib -0.067 | [1] 0.112 | duvelisib 0.036 | gandotinib -0.067 | tozasertib 0.024 | doramapimod 0.008 | bafetinib -0.001 | [2] -0.048

DOCK10 (UniProt Q96BY6)
active: [1] -0.641
inactive: lapatinib -0.025 | pictilisib -0.024 | crizotinib -0.461 | duvelisib 0.003 | gandotinib 0.231 | tozasertib 0 | doramapimod 0.137 | bafetinib -0.226 | [2] 0.379

CIAO2A (UniProt Q9H5X1)
Chain of UniProt Q9H5X1 (Q9H5X1 whole entry, looked up): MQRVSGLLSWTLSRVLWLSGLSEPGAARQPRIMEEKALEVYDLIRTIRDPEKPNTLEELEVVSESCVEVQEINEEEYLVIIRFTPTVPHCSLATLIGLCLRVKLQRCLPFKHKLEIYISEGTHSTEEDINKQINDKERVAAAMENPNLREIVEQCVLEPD
active: [2] -0.276
inactive: lapatinib 0.007 | pictilisib -0.058 | crizotinib -0.014 | [1] 0.181 | duvelisib -0.01 | gandotinib 0 | tozasertib 0.042 | doramapimod 0.11 | bafetinib -0.015

DARS (UniProt P14868)
Chain of UniProt P14868 (P14868 whole entry, looked up): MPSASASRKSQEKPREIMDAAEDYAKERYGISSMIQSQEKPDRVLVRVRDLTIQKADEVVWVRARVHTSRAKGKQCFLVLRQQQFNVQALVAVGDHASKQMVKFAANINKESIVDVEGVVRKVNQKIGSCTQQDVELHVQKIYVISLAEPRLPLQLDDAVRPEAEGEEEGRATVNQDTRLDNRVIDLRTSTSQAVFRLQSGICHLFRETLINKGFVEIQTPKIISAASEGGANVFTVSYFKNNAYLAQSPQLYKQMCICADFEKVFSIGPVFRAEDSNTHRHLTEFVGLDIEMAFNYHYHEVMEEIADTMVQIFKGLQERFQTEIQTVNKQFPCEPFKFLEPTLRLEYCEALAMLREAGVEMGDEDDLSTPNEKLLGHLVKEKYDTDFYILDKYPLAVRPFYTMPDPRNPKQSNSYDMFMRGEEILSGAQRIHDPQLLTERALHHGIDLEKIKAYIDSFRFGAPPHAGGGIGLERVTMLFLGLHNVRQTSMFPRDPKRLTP
inactive: lapatinib 0.002 | pictilisib 0 | crizotinib -0.033 | [1] -0.036 | duvelisib 0 | gandotinib -0.081 | tozasertib 0.011 | doramapimod 0.015 | bafetinib -0.011 | [2] 0.008

CNDP2 (UniProt Q96KP4)
inactive: lapatinib -0.021 | pictilisib -0.017 | crizotinib -0.008 | duvelisib 0.037 | tozasertib -0.062 | doramapimod 0.001 | bafetinib -0.002 | [2] 0.212
active: [1] -0.255 | gandotinib 0.244

CUEDC2 (UniProt Q9H467)
active: [1] 0.528
inactive: lapatinib 0.018 | pictilisib -0.119 | crizotinib 0.001 | duvelisib -0.009 | gandotinib -0.026 | tozasertib -0.055 | doramapimod 0.022 | bafetinib -0.073 | [2] -0.082

CUX1 isoform 3 (UniProt P39880)
inactive: lapatinib -0.01 | pictilisib -0.045 | crizotinib 0.004 | [1] 0.076 | duvelisib 0.007 | gandotinib -0.116 | tozasertib 0.032 | doramapimod -0.025 | bafetinib -0.012 | [2] 0.007

CNOT6L (UniProt Q96LI5)
inactive: lapatinib -0.03 | pictilisib -0.042 | crizotinib -0.076 | [1] -0.251 | duvelisib -0.001 | gandotinib 0.065 | tozasertib 0.064 | doramapimod 0.012 | bafetinib -0.1 | [2] 0.114

DDB2 (UniProt Q92466)
inactive: lapatinib -0.03 | pictilisib -0.025 | crizotinib -0.025 | [1] -0.01 | duvelisib 0.014 | gandotinib 0.046 | tozasertib -0.026 | doramapimod 0.05 | bafetinib 0.023 | [2] 0.008

DNAJC5 (UniProt Q9H3Z4)
active: [1] -0.377 | [2] 0.334
inactive: lapatinib -0.021 | pictilisib 0.075 | crizotinib 0.007 | duvelisib -0.041 | gandotinib 0.161 | tozasertib -0.054 | doramapimod 0.023 | bafetinib -0.144

CHEK1 (UniProt O14757)
Chain of UniProt O14757 (O14757 whole entry, looked up): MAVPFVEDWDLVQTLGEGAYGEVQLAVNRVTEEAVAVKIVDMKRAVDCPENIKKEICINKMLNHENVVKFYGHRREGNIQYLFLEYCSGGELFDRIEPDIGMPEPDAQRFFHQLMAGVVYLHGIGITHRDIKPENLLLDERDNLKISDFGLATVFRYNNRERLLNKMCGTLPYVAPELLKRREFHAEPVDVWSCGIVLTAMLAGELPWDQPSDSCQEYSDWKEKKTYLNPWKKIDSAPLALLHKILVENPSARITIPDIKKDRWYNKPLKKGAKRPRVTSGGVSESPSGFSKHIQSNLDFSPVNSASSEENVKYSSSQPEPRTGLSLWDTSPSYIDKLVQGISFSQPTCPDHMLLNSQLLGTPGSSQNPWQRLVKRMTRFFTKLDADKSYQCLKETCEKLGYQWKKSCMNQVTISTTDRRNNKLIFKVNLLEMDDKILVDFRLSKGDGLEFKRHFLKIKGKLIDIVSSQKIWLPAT
inactive: lapatinib -0.008 | pictilisib -0.003 | crizotinib -0.021 | [1] 0.174 | duvelisib -0.009 | gandotinib -0.014 | tozasertib 0.017 | doramapimod 0.04 | bafetinib -0.025 | [2] 0.015

DNAAF5 (UniProt Q86Y56)
inactive: lapatinib -0.03 | pictilisib -0.008 | crizotinib -0.104 | [1] 0.016 | duvelisib 0.021 | gandotinib -0.147 | tozasertib -0.055 | doramapimod 0.024 | bafetinib -0.066 | [2] 0.027

DMXL1 (UniProt Q9Y485)
inactive: lapatinib -0.003 | pictilisib -0.014 | crizotinib -0.021 | [1] 0.001 | duvelisib 0.007 | gandotinib -0.028 | tozasertib 0.002 | doramapimod 0.039 | bafetinib -0.01 | [2] 0.026

DICER1 (UniProt Q9UPY3)
inactive: lapatinib -0.02 | pictilisib -0.071 | crizotinib -0.075 | [1] -0.075 | duvelisib -0.05 | gandotinib 0.02 | tozasertib 0.035 | doramapimod 0.039 | bafetinib -0.11 | [2] 0.084

CMBL (UniProt Q96DG6)
Chain of UniProt Q96DG6 (Q96DG6 whole entry, looked up): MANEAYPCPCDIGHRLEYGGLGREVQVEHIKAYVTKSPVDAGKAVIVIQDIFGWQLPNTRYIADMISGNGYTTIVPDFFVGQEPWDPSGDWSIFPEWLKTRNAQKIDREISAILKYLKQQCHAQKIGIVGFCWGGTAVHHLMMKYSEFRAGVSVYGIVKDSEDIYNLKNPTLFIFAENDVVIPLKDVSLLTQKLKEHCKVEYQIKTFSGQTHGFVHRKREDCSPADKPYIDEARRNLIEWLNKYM
inactive: lapatinib -0.024 | pictilisib 0.076 | crizotinib 0.065 | [1] -0.162 | duvelisib 0.031 | gandotinib 0.127 | tozasertib 0.016 | doramapimod -0.021 | bafetinib -0.028 | [2] -0.001

CXorf38 (UniProt Q8TB03)
inactive: lapatinib -0.05 | pictilisib -0.017 | crizotinib -0.019 | [1] -0.039 | duvelisib 0.013 | gandotinib 0.037 | tozasertib 0.037 | doramapimod 0.013 | bafetinib -0.018 | [2] -0.033

CUL1 (UniProt Q13616)
Chain of UniProt Q13616 (Q13616 whole entry, looked up): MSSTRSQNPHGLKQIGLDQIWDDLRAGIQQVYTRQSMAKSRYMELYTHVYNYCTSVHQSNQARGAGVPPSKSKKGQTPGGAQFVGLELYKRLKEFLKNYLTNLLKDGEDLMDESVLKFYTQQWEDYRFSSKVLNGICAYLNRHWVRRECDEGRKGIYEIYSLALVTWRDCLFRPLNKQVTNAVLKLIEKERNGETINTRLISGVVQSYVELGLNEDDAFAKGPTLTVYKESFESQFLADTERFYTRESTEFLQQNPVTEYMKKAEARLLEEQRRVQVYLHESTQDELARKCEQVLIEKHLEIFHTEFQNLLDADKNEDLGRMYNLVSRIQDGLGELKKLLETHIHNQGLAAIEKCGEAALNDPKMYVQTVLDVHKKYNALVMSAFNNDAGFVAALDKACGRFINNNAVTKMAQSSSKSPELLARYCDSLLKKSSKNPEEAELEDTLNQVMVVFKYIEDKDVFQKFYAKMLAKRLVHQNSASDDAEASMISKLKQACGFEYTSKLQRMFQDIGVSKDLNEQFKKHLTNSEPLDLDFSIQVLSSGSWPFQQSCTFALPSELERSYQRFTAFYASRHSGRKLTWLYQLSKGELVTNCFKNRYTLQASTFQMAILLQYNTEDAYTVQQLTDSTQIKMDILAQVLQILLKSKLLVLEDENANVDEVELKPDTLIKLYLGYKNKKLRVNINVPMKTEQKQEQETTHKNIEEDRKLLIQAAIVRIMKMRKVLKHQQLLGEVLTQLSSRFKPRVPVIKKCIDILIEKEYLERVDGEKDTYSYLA
inactive: lapatinib -0.007 | pictilisib 0.004 | crizotinib 0.014 | [1] -0.007 | duvelisib 0.015 | gandotinib 0.03 | tozasertib -0.001 | doramapimod 0.01 | bafetinib 0.03 | [2] -0.002

CTNND1 isoform 3 (UniProt O60716)
inactive: lapatinib -0.019 | pictilisib -0.047 | crizotinib -0.039 | [1] -0.006 | duvelisib 0.008 | gandotinib -0.001 | tozasertib 0.002 | doramapimod 0.007 | bafetinib -0.025 | [2] 0.04

DCUN1D4 isoform 3 (UniProt Q92564)
inactive: lapatinib 0.072 | pictilisib 0.046 | crizotinib -0.02 | [1] 0.001 | duvelisib 0.02 | gandotinib -0.104 | tozasertib -0.009 | doramapimod 0.004 | bafetinib -0.003 | [2] -0.039

CRABP2 (UniProt P29373)
Chain of UniProt P29373 (P29373 whole entry, looked up): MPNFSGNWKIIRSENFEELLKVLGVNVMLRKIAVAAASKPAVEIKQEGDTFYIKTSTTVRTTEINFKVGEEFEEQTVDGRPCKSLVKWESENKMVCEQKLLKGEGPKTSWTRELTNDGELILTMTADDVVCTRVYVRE
inactive: lapatinib -0.008 | pictilisib -0.026 | crizotinib -0.025 | [1] 0.041 | duvelisib -0.056 | gandotinib 0.091 | tozasertib 0.241 | doramapimod 0.078 | bafetinib 0.014 | [2] -0.138

CSNK1G3 (UniProt Q9Y6M4)
inactive: lapatinib -0.155 | pictilisib 0.118 | crizotinib 0.026 | [1] 0.214 | duvelisib -0.042 | gandotinib -0.032 | tozasertib -0.048 | doramapimod -0.003 | bafetinib -0.09 | [2] -0.021

CKM (UniProt P06732)
active: [1] -0.431
inactive: lapatinib -0.041 | pictilisib -0.035 | crizotinib -0.13 | duvelisib 0.087 | gandotinib 0.096 | tozasertib -0.078 | doramapimod -0.019 | bafetinib -0.023 | [2] 0.113

DOCK8 (UniProt Q8NF50)
Chain of UniProt Q8NF50 (Q8NF50 whole entry, looked up): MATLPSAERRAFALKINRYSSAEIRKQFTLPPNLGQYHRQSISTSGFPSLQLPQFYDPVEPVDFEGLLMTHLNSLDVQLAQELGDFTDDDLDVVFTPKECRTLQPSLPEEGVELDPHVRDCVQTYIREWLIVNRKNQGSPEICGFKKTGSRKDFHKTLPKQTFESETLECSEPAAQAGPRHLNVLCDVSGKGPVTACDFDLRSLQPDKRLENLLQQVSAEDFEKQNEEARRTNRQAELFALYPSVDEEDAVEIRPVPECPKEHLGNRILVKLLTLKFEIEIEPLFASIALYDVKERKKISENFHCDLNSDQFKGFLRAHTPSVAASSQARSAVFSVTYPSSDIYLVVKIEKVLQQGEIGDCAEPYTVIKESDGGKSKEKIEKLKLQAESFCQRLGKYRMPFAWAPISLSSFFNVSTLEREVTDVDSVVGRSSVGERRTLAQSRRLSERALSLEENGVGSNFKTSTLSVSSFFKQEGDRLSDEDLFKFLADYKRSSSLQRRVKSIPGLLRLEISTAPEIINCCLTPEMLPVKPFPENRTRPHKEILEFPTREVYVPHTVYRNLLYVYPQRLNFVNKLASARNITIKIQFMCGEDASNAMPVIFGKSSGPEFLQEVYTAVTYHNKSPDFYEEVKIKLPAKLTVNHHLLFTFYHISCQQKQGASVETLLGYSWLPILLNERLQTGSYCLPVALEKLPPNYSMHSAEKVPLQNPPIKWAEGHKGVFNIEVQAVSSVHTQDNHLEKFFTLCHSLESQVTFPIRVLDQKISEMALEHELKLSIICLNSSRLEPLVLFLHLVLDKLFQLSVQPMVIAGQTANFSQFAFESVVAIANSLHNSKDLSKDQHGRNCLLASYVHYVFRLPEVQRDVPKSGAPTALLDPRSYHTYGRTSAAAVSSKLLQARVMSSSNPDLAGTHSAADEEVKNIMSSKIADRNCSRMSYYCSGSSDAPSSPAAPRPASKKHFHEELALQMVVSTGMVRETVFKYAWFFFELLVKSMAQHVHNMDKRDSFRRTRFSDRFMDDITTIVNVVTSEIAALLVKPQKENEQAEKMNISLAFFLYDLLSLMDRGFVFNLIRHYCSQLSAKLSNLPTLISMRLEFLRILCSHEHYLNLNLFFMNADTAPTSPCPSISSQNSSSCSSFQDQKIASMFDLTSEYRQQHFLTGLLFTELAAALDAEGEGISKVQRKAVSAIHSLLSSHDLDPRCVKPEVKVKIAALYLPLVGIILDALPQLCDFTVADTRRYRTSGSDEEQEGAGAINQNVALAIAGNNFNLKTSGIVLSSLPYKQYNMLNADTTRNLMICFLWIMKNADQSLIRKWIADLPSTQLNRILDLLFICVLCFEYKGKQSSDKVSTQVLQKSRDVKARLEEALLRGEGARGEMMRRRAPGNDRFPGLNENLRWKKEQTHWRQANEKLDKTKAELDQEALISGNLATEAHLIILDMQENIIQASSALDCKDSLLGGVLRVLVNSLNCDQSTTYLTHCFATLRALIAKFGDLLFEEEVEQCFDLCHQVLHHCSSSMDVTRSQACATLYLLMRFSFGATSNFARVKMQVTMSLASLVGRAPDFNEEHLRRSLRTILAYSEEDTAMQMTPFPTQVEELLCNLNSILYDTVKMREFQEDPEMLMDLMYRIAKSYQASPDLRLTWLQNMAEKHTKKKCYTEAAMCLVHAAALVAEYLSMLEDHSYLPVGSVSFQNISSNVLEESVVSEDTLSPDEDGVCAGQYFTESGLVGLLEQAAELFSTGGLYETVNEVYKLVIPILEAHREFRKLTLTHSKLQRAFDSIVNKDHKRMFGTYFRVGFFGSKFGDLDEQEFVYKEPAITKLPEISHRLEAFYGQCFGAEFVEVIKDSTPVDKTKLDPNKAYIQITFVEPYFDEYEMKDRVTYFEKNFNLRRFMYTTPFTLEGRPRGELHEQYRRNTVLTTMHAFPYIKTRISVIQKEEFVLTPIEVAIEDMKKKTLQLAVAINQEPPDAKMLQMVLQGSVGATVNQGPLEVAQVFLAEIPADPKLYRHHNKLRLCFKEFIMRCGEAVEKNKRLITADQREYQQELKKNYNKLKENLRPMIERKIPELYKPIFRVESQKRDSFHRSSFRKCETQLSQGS
inactive: lapatinib -0.032 | pictilisib -0.011 | crizotinib -0.03 | [1] -0.002 | duvelisib 0.003 | gandotinib -0.097 | tozasertib 0.042 | doramapimod 0.029 | bafetinib -0.062 | [2] 0.02

CKAP5 (UniProt Q14008)
inactive: lapatinib 0.001 | pictilisib 0.013 | crizotinib -0.017 | [1] 0.004 | duvelisib 0.001 | gandotinib -0.053 | tozasertib 0.01 | doramapimod 0.011 | bafetinib 0.005 | [2] 0.015

CSNK1D (UniProt P48730)
inactive: lapatinib -0.098 | pictilisib 0.066 | crizotinib 0.052 | [1] -0.153 | duvelisib 0.007 | gandotinib 0.059 | tozasertib 0.008 | doramapimod -0.011 | bafetinib -0.01 | [2] -0.177

CHEK2 (UniProt O96017)
Chain of UniProt O96017 (O96017 whole entry, looked up): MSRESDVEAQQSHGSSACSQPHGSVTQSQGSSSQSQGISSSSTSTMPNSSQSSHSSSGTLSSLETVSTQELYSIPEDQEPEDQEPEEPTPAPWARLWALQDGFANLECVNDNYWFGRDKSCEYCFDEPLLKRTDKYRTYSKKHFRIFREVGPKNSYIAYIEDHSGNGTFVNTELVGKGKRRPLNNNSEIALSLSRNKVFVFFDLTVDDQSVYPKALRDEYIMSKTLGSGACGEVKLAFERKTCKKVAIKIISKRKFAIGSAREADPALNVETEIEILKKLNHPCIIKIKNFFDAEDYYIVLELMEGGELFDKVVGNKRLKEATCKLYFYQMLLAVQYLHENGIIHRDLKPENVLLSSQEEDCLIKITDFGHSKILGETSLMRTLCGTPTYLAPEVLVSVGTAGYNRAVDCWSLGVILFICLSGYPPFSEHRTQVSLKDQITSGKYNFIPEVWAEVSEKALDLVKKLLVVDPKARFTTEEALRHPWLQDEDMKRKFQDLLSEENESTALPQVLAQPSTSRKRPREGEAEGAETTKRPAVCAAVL
inactive: lapatinib 0.08 | pictilisib -0.012 | crizotinib 0.069 | [1] -0.011 | duvelisib 0.002 | gandotinib -0.019 | tozasertib 0.039 | doramapimod 0.018 | bafetinib -0.046 | [2] -0.008

CSTB (UniProt P04080)
inactive: lapatinib 0.05 | pictilisib 0.003 | crizotinib -0.059 | [1] -0.235 | duvelisib 0.025 | gandotinib 0.147 | tozasertib -0.01 | doramapimod 0.107 | bafetinib 0.012 | [2] 0.104
